Rows were chosen to be rich in hits. Some 19% of all compounds tested hit in one or more screens of this group.
HT1080 IDH1KD tx: kills HT-1080 cells with IDH1 knockdown | 360,000 tested, 2% active | HT-1080 IDH1 knockdown viability, ATP luminescence, 48 h | Potency, µM (doses to about 46.1 µM), hits mostly cytotoxic | AID 686971
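Assay cells: HT-1080 with IDH1 knockdown, 750 per well, RPMI/5% FBS. Exposure: 48 h at 37 °C following 2 h pre-incubation. Read: CellTiter-Glo luminescence; fitted concentration-response, curve class assigned.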
HT1080-NT tox: kills 2HG-producing HT-1080-NT fibrosarcoma cells | HT-1080-NT fibrosarcoma viability, CellTiter-Glo ATP luminescence, 48 h | Potency, µM (highest dose often 46.1 µM), usual class: cytotoxic | 360,000 tested, 1.6% active | AID 686970;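 also: NT is the 2HG producing partner of a matched IDH1 knockdown line; nearly all actives have a fitted effect of over 55% in size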
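Toxicity toward the 2HG-producing NT line was scored as %Activity, normalised to DMSO and no-cell wells, from CellTiter-Glo luminescence after 48 hours' treatment.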
DT40 TDP1 CPT: DT40-hTDP1 cell growth loss with CPT; chicken DT40 Tdp1-/-;hTDP1 cells + 20 nM CPT, ATP luminescence, 48 h; 420,000 tested, 12% active; Potency, µM (titrated, usually from 46.2 µM), most hits filed as inhibitors; also: nearly all actives have a fitted effect of over 55% in size
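Cell growth measured by CellTiter-Glo luminescence after a minimum 48 h, 37 C compound exposure with 20 nM CPT in Tdp1-knockout DT40 cells stably expressing hTDP1, seeded 400/well; qHTS titration format.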
ELG1 repair inh: ELG1-dependent DNA repair inhibition; Potency, µM (highest dose often 46.1 µM), actives largely listed as inhibitors; HEK293T ELG1-luciferase reporter, luminescence, 16 h; DNA damage induced by 5-fluorouridine; AID 504467; 330,000 tested, 2.3% active; also: nearly all actives have a fitted effect of over 55% in size
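DMSO vehicle served as the neutral condition. Each well held 2,000 cells given 5-fluorouridine plus compound; after 16 hr at 37 °C/5% CO2, ONE-Glo was added and luciferase measured 30 min later.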
IL1B secr inh: blocks inflammasome-driven IL-1 beta release; activity change, % at 57.5 µM; THP-1 LPS/ATP IL-1B secretion, AlphaLISA, 16 h; stronger effect = lower value; 360,000 tested, 4.7% active; in the data active = activity change below about -50%; inconclusive = mostly about -30% to -49%
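Secreted IL-1B measured by AlphaLISA bead assay after 16 h compound exposure of THP-1 cells; compounds (final up to 57.5 uM) added 1 h before LPS (250 ng/mL) and ATP (1.25 mM) stimulation; lower signal means less secretion.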
TDP1 cell noCPT: qHTS for Inhibitors of human tyrosyl-DNA phosphodiesterase 1 (TDP1): qHTS in cells in absence of CPT. DT40 Tdp1-/- hTDP1 cells, no CPT, ATP luminescence, 48 h. Potency, µM (top dose mostly 46.2 µM), hits mostly inhibitors. 420,000 tested, 15% active. AID 686978, 2013; also: nearly all actives have a fitted effect of over 55% in size
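Luminescent ATP content (CellTiter-Glo) served as the growth readout. Knockout chicken DT40 cells expressing human TDP1 were exposed to compounds without camptothecin for a minimum 48 hr at 37 °C.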
Large screens that a line does not name were inactive. Unless noted, calls follow the shape of the dose curve; as a rule, active = well fitted curve in the direction sought with a large enough effect; inconclusive = small, poorly fitted or top-dose-only effect, or another doubt; inactive = no such curve, though single readings can be large; an effect the other way counts as inactive or inconclusive.

Cc1ccc(S(=O)(=O)N2C[C@H]3C(=O)C[C@@H](c4cccs4)N(S(=O)(=O)c4ccc(C)cc4)[C@H]3C[C@H]2c2ccccc2)cc1	IL1B secr inh -58, TDP1 cell noCPT inconclusive (no result: ELG1 repair inh)
COc1ccc(C)cc1NC(=O)Cn1c(=O)oc2cc(S(=O)(=O)N3CCCCCC3)ccc21	DT40 TDP1 CPT 16.4µM, TDP1 cell noCPT 11.6µM (no result: HT1080 IDH1KD tx, HT1080-NT tox, ELG1 repair inh, IL1B secr inh)
CC(C)(C)c1csc(NNC(=O)c2ccc(Cl)cc2)n1	HT1080 IDH1KD tx inconclusive, DT40 TDP1 CPT inconclusive, TDP1 cell noCPT inconclusive
NC(=S)NNc1ccnc2cc(Cl)ccc12	TDP1 cell noCPT inconclusive
COc1ccc(/C=C2\SC(=S)N(CC(=O)NCCO)C2=O)cc1	HT1080-NT tox inconclusive, ELG1 repair inh inconclusive
O=C(C[n+]1cccc(Br)c1)c1ccc(I)cc1	DT40 TDP1 CPT 2.24µM (no result: HT1080 IDH1KD tx, HT1080-NT tox, ELG1 repair inh, IL1B secr inh)
COc1ccc(NC(=O)C2CCN(S(=O)(=O)c3c(C)noc3/C=C/N(C)C)CC2)cc1	none
COc1ccc(-c2cnc3c(NC(C)=O)cc(-c4ccc(C(=O)NC5CC5)cc4)cn23)cc1OC	DT40 TDP1 CPT 23µM, TDP1 cell noCPT 23µM (no result: ELG1 repair inh)
CC(C)CC1NC(=O)c2cc3ccccc3cc2-n2c1nc1ccc(Cl)cc1c2=O (centres undefined)	DT40 TDP1 CPT inconclusive, TDP1 cell noCPT inconclusive (no result: ELG1 repair inh)
CC(=O)C1=C(c2ccc(Cl)c(Cl)c2)N(C(C)=O)n2c(C)nnc2S1	DT40 TDP1 CPT 2.9µM, TDP1 cell noCPT 4.1µM (no result: HT1080 IDH1KD tx, HT1080-NT tox, ELG1 repair inh, IL1B secr inh)
CCOC(=O)c1ccc(OCC2NCCc3cc(OC)c(OC)cc32)cc1 (centres undefined)	DT40 TDP1 CPT inconclusive, IL1B secr inh inconclusive, TDP1 cell noCPT inconclusive
Oc1ccc2ccccc2c1/C=C/c1ccc2c(Br)cc(Br)c(O)c2n1	HT1080 IDH1KD tx 29.1µM, HT1080-NT tox inconclusive, DT40 TDP1 CPT 3.66µM, TDP1 cell noCPT 5.17µM (no result: ELG1 repair inh)
COc1cccc(CN2CCC(c3nnc(SCC4CCCO4)n3C)CC2)c1O (centres undefined)	none (no result: HT1080 IDH1KD tx, HT1080-NT tox, ELG1 repair inh, IL1B secr inh)
O=c1[nH]c(CSc2ncnc3sc(-c4ccccc4)cc23)nc2ccccc12	DT40 TDP1 CPT 16µM, TDP1 cell noCPT 13µM
CCN(CC(=O)Nc1cc(Cl)ccc1C)C(=O)c1cc(S(=O)(=O)N2CCCCCC2)ccc1OC	DT40 TDP1 CPT inconclusive, ELG1 repair inh inconclusive, IL1B secr inh inconclusive, TDP1 cell noCPT 18µM
Cc1ccc(OCCn2cc(/C=C3\C(=O)NN(c4ccccc4)C3=O)c3ccccc32)cc1	DT40 TDP1 CPT 16µM, ELG1 repair inh inconclusive, TDP1 cell noCPT 26µM
CCc1ccc(OCC(=O)Nc2ccc(S(=O)(=O)N3CCCC3)cc2)c(Br)c1	HT1080 IDH1KD tx inconclusive, DT40 TDP1 CPT inconclusive, TDP1 cell noCPT inconclusive
CCC[n+]1c2ccccc2cc2ccccc21	HT1080 IDH1KD tx inconclusive, HT1080-NT tox 16.4µM, DT40 TDP1 CPT 2.91µM, ELG1 repair inh 23.1µM, IL1B secr inh -99.0, TDP1 cell noCPT 2.59µM
Cc1ccc2nc(-c3ccc(NC(=S)NC4CC(C)(C)NC(C)(C)C4)cc3)sc2c1	HT1080 IDH1KD tx inconclusive, HT1080-NT tox 23.1µM, DT40 TDP1 CPT 3.66µM, ELG1 repair inh inconclusive, IL1B secr inh -96.8, TDP1 cell noCPT 6.51µM
O=C(/C=C/c1ccc(OCCCF)cc1)Nc1ccnc(-c2ccncc2)n1	DT40 TDP1 CPT inconclusive, ELG1 repair inh inconclusive, TDP1 cell noCPT 23.1µM
Oc1c(C(Nc2nccs2)c2ccc(C(F)(F)F)cc2)ccc2cccnc12 (centres undefined)	HT1080 IDH1KD tx inconclusive, HT1080-NT tox inconclusive, DT40 TDP1 CPT inconclusive, ELG1 repair inh 2.59µM, IL1B secr inh -102.6, TDP1 cell noCPT inconclusive
COC(=O)C=C1CCC2C3CCC4=CC(=O)C(Br)CC4(C)C3C(=O)CC12C (centres undefined)	DT40 TDP1 CPT inconclusive, IL1B secr inh -94.6, TDP1 cell noCPT 16.4µM (no result: ELG1 repair inh)
CCOC(=O)COc1ccc(/C=C/[N+](=O)[O-])c(OCC(=O)OCC)c1	HT1080 IDH1KD tx 5.6µM, HT1080-NT tox 7.9µM, DT40 TDP1 CPT 12µM, ELG1 repair inh inconclusive, IL1B secr inh -97, TDP1 cell noCPT 21µM
Cc1ccccc1C(=O)Nc1cc2c(cc1N1CCCCC1)n(C)c(=O)n2C	TDP1 cell noCPT 11.6µM (no result: HT1080 IDH1KD tx, HT1080-NT tox, ELG1 repair inh, IL1B secr inh)

Bioassay records deposited in PubChem BioAssay by National Center for Advancing Translational Sciences (NCATS).
